# Screening data: PubChem, National Center for Advancing Translational Sciences (NCATS)
# G9a inh – qHTS Assay for Inhibitors of Histone Lysine Methyltransferase G9a | Histone-lysine N-methyltransferase EHMT2 (Homo sapiens), Q96KQ7 | G9a H3K9 monomethylation, AlphaScreen, 2 h | 350,000 tested, 8.8% active | Potency, µM (series often up to 102 µM), for the others: top-dose activity, negative = inhibition, actives largely listed as inhibitors; also: potency is read from the fitted curve at half-maximal effect; nearly all actives have a fitted effect of over 75% in size
# Target sequence (Q96KQ7 913-1193 limits assumed): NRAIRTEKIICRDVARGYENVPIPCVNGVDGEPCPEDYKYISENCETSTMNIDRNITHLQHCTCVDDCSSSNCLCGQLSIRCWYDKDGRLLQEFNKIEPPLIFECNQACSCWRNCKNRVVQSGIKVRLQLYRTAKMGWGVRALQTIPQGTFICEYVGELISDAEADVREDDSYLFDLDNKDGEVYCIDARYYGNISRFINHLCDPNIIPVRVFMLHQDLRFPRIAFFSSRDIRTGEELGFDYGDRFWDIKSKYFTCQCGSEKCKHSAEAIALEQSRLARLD
#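 G9a (20 nM) preincubated 15 min RT with compounds, then 500 nM biotinylated H3K9 peptide and 20 uM SAM added; 2 h RT reaction. Monomethyl-H3K9 product detected by AlphaScreen with anti-H3K9me1 antibody, streptavidin donor and anti-rabbit IgG acceptor beads.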
# VDR inh – Inhibitors of the vitamin D receptor (VDR): qHTS. Vitamin D3 receptor (Homo sapiens), P11473. VDR-SRC2-3 peptide fluorescence polarization, 2 h. Potency, µM, for inactives: max response, negative = inhibition, hits mostly inhibitors. 400,000 tested, 0.93% active. AID 504847, 2011; also: potency is read from the fitted curve at half-maximal effect
# Target sequence (P11473 whole entry, looked up): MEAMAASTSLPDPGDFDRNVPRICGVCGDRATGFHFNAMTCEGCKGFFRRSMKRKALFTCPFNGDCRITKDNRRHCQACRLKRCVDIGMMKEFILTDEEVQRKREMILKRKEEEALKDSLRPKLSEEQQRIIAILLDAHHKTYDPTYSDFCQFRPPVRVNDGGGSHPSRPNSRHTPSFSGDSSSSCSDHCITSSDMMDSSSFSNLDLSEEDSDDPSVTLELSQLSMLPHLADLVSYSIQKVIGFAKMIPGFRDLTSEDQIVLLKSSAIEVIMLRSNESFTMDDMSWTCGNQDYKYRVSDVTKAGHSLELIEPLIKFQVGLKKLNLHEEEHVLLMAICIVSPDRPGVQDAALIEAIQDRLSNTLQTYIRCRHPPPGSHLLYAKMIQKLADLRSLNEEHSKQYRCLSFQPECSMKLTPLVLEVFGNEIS
#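 FP read-out; VDR + SRC2-3 coactivator peptide; 23 nl compound by pintool; 2 h RT incubation; reagents held at 4 deg C, protected from light.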
# CCT modulator – High-Throughput Screening for Modulators of Cytosolic Chaperonin Activity; purified chaperonin ATPase assay, HTRF ADP detection, 30 min; activity change, % (no concentration beside the values), hits read low; AID 651819, 2012; 360,000 tested, 0.3% active; in the data active = activity change below about -30%
#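 Nucleotide hydrolysis assay: TRiC at 20–40 nM final (set by batch activity) with 10 uM ATP, 30 min at 37 °C, in presence of 76 uM compound. Detection by competitive ADP HTRF, 30 min ambient.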
# Sfp inh – qHTS Assay for Inhibitors of Bacillus subtilis Sfp phosphopantetheinyl transferase (PPTase); 4'-phosphopantetheinyl transferase ffp (Bacillus subtilis), Q9F4F7; Biochemical Sfp PPTase activity, qHTS; Potency, µM, without a hit: largest response in the series, negative = inhibition, usual class: inhibitors; 310,000 tested, 3.5% active; AID 1490, 2009;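 also: the enzyme is Sfp with the accession as filed and its product quenches rhodamine fluorescence; potency is read from the fitted curve at half-maximal effect; 0% = enzyme reaction without inhibitor and -100% = no enzyme wells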
#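 After 15 min at room temperature with compound, 15 nM Sfp received 5 uM rhodamine-CoA plus 12.5 uM BHQ-2-ybbR (50 mM Hepes pH 7.6, 10 mM MgCl2). Rate came from the fluorescence difference over 30 min, ex 525/em 598 nm.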
# MmCpn inh – Inhibitors of TCP-1 ring complex (TRiC) of Methanococcus maripaludis (MmCpn): qHTS. purified Mm-Cpn ATPase, ADP Transcreener TR-FRET. 330,000 tested, 0.031% active. Potency, µM (series often up to 76.9 µM), without a hit: at the highest dose activity, negative = inhibition, usual class: inhibitors. AID 504842, 2011; also: potency is read from the fitted curve at half-maximal effect; nearly all actives have a fitted effect of over 80% in size
#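 Inhibition of chaperonin ATP hydrolysis is measured as reduced ADP production, detected by competitive TR-FRET in which signal falls with ADP. Final enzyme 25 nM and ATP 10 uM, reacted 30 min at 37°C.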
# PLK1 PBD block – qHTS for Inhibitors of PLK1-PDB (polo-like kinase 1 - polo-box domain): Primary Screen; Potency, µM, for inactives: max response, negative = inhibition, most hits filed as inhibitors; 360,000 tested, 2.8% active; Serine/threonine-protein kinase PLK1 (Homo sapiens), P53350; AID 720504, 2013; Plk1 PBD binding of FITC phosphopeptide, fluorescence polarization; also: potency is read from the fitted curve at half-maximal effect; series mostly up to about 57 µM; nearly all actives have a fitted effect of over 65% in size
# Numbers without * were called inactive; u = inconclusive; x = no result shown; ! = a repeat was not active; [ ] = dose if it differs, or a comment. The list is not random: actives were taken first. Their share in the collection is about 10%. Unless noted, calls follow the shape of the dose curve; as a rule, active = well fitted curve in the direction sought with a large enough effect; inconclusive = small, poorly fitted or top-dose-only effect, or another doubt; inactive = no such curve, though single readings can be large; an effect the other way counts as inactive or inconclusive. Unless noted, % is scaled to controls: 0 for no effect and ±100 for the full control effect.
SMILES,G9a inh,VDR inh,CCT modulator,Sfp inh,MmCpn inh,PLK1 PBD block
Cc1ccc(NC(=O)c2sc3nc4c(cc3c2N)CN(Cc2ccccc2)CC4)cc1,-38%[59 µM],4%,x,x,x,x
Cc1ccn2c(Nc3c(C)cccc3C)c(-c3ccc(Cl)s3)nc2c1,7.1µM*,-5%,x,x,x,x
Cc1c(C(=O)O)c(C(=O)O)nc2ccc(N3CCOCC3)cc12,3.2µM*,x,x,40µM*,-3%,x
O=C(Nc1ccc2c(c1)OCCO2)c1coc2ccccc2c1=O,8%[59 µM],-10%,-2,-13%,1%,12%
COCc1cc(C)nc2c1C(=O)NC(c1ccc(F)cc1)N2Cc1ccccc1 (stereo not given),14µM*,4%,x,x,x,x
CCOC(=O)C1=C(CN2CCN(c3ccc(Cl)cc3)CC2)NC(=O)NC1c1ccc(F)cc1 (stereo not given),-6%[59 µM],2%,x,x,x,x
CCOc1ccc(N2C(=O)CC(N)C2=O)cc1 (stereo not given),7.9µM*,-3%,-5,-24%,0%,-21%
C=CCSC1=N/C(=C\c2ccc(C(=O)O)cc2)C(=O)S1,45µM*,9%,2,40µM*,1%,-16%
COC(=O)c1cc2c(-c3ccccc3)cc3ccccn3c-2c1C(=O)OC,13µM*,9%,-1,-11%,u,-12%
S=c1[nH]nc(-c2cccnc2)n1Cc1ccccc1,1.3µM*,3%,-2,-34%,2%,-11%
COc1ccc2sc(N(Cc3cccnc3)C(=O)c3cccs3)nc2c1,-5%[59 µM],8%,x,x,x,x
O=C(Nc1ccc2c(c1)OCO2)c1cc2ncc(Br)cn2n1,u,-7%,-3,-7%,3%,12µM*
Cc1ccc(NC(=O)N2CCC(NC(=O)c3cccc(C)c3)CC2)cc1,7.9µM*,-2%,1,-13%,0%,-25%
CN(CC(=O)Nc1ccc(F)cc1F)S(=O)(=O)c1ccc(C(=O)N2CCOCC2)s1,9%[59 µM],5%,x,x,x,x
COc1cc2c(cc1OC)C1N(CC2)C(=O)CCC12C(=O)CCCC2=O (stereo not given),x,71µM*,x,u,x,x
CS(=O)(=O)N(Cc1ccccc1)c1ccc(C(=O)Nc2ccc(Cl)cc2)cc1,7%[59 µM],-13%,x,x,x,x
CCC(C)n1c(-c2cccc(S(=O)(=O)N(CC)CC)c2)n[nH]c1=S (stereo not given),8.9µM*,-5%,-2,-7%,-5%,-1%
CC(C)(C)c1csc(NC(=O)CCS(=O)(=O)c2ccc(F)cc2)n1,x,x,2,x,x,1%
NC(=O)c1ccc[n+]([C@@H]2OC(COP(=O)([O-])OP(=O)(O)OCC3OC(n4cnc5c(N)ncnc54)C(O)C3O)C(O)C2O)c1 (stereo not given in full),-40%[2.33 µM],0%,x,6%,x,x
CN(C(=O)COC(=O)c1cccc(Cl)c1)C1CCS(=O)(=O)C1 (stereo not given),-7%[12.7 µM],-21%,-2,x,-2%,-4%
O=C(O)c1cc([N+](=O)[O-])c(NCc2cccnc2)c([N+](=O)[O-])c1,45µM*,15%,-1,-7%,1%,-5%
CC(=O)COc1nc2c(c(-c3ccco3)c1C#N)CCc1ccccc1-2,45µM*,9%,0,-6%,-4%,-8%
CCc1ccc(CN(Cc2ccco2)c2cnc(S(C)(=O)=O)nc2C(=O)Nc2ccccc2Cl)cc1,-28%[59 µM],0%,x,x,x,x
CCCC(=O)Nc1nc(C)c(-c2csc(Nc3cc(OC)ccc3OC)n2)s1,u,-11%,-3,-19%,u,-6%
CSc1nnc(-c2cc3c(s2)-c2ccccc2CC3)o1,375%[59 µM],8%,-4,18µM*,-7%,0%
SMILES,G9a inh,VDR inh,CCT modulator,Sfp inh,MmCpn inh,PLK1 PBD block
COc1ccc2c(c1)c1c3n2CCN(C)C3=NCC1,-2%,-3%,2,16%,-5%,-8%
CSCC[C@H](NC(=O)[C@H](CC(C)C)NC(=O)[C@@H]1CCCN1C(=O)[C@H](Cc1ccccc1)NC(=O)[C@H](Cc1ccccc1)NC(=O)[C@H](CCC(N)=O)NC(=O)[C@H](CCC(N)=O)NC(=O)[C@@H]1CCCN1C(=O)[C@H](CCCCN)NC(=O)[C@@H]1CCCN1C(=O)[C@@H](N)CCCN=C(N)N)C(N)=O,x,2%,x,1%,x,x
NC(=NCc1ccc(Cl)c(Cl)c1)NC(=O)c1nc(Cl)c(N)nc1N,5%[12.7 µM],x,x,x,x,x
CCC(C)N=C1Sc2nc3ccc(C)cc3cc2CN1CCOC (stereo not given),5µM*,-27%,0,45µM*,0%,24µM*
CSc1n[nH]c2nc3c(c(=O)n12)C1(CCCCC1)Cc1ccccc1-3,x,-24%,-2,18µM*,2%,24µM*
Cn1c(=O)c2ncn(CC(=O)Nc3ccc(N4CCOCC4)cc3)c2n(C)c1=O,14µM*,-3%,1,-12%,-2%,-2%
Cc1ccccc1N1Cc2ccccc2C1=O,x,x,0,x,x,-3%
O=c1cc(-c2ccccc2)c2cc(Cl)c3c(c2o1)CN(Cc1ccccc1)CO3,25%[59 µM],-10%,x,x,x,x
COC(=O)[C@@]1(Cc2ccccc2)[C@H]2c3cc(C(=O)N4CCCC4)n(Cc4ccc(O)c(OC)c4)c3C[C@H]2CN1C(=O)c1ccccc1,x,x,x,2%,x,x
CCN(CC)C(=O)c1sc(NC(=O)c2cccs2)c(C#N)c1C,49%,16%,-2,7%,-11%,-5%
CSCCOC(=O)C1=C(C)NC(=O)NC1c1ccc2c(c1)OCO2 (stereo not given),x,-8%,-1,11%,1%,3%
COc1ccc(CN2CCN(Cc3ccc(C)cc3)CC2)c(OC)c1,50µM*,-8%,1,-19%,1%,4%
CCOC(=O)c1sc(N2C(=O)C(O)=C(C(=O)c3ccco3)C2c2ccc(C)o2)nc1C (stereo not given),11µM*,u,0,40µM*,-3%,u
Cc1ccc2nc(-c3ccco3)c(Cc3ccccc3)n2c1,x,x,-2,x,x,-14%
CCOC(=O)C(Cc1ccccc1)C(=O)Nc1ccc(N(CC)CC)cc1 (stereo not given),3.5µM*,-8%,-3,-8%,-1%,-1%
NC(=O)c1c(NC(=O)c2noc3c2CCCC3)sc2c1CCCC2,1.8µM*,50µM*,x,x,x,x
COCCN(CCOC)c1nc(C)nc2c1nc(-c1ccccc1)n2CCCN1CCCCC1C (stereo not given),x,x,x,24%,x,x
CNC(=O)CN1C(=O)NC(Cc2c[nH]c3ccccc23)C1=O (stereo not given),2%,-16%,0,17%,-4%,-16%
